Data on eight molecules can be found in PubChem BioAssay (NCI).

About 83,000 compounds went through this panel and 20% of them were active in at least one assay; those are over-represented in the sample as a whole.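 96-well plates, one dose, 48 hours. Percent growth reported; active if below 10.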 Unmarked numbers belong to inactive results. The source made the active and inactive calls.

Test systems include HCT-15 colon; HT29 colon; SNB-75 CNS; SNB-19 CNS; U251 CNS; PC-3 prostate; SK-MEL-5 melanoma; UACC-62 melanoma; LOX IMVI melanoma; SK-MEL-28 melanoma; SK-MEL-2 melanoma; EKVX NSCLC; SN12C renal; UO-31 renal; TK-10 renal; ACHN renal; CAKI-1 renal; CCRF-CEM leukemia; A498 renal; MOLT-4 leukemia.
Holding throughout (test): NCI-60 one-dose screen, 48 h (100 = growth as untreated, 0 = no growth, -100 = all killed)
Common to all, as to conditions: 10 µM unless noted

In the case of `CCCCCCNC(=O)Oc1ccc(/C(=C(/CC)Cc2ccccc2)c2ccc(OCCN(CC)CC)cc2)cc1`, the growth is 5.48% (active) in the experiment with HCT-15 colon; -24.3% (active) in the experiment on HT29 colon; 78.8% with SNB-75 CNS; 69.2% with SNB-19 CNS; 43.2% with U251 CNS; 51.6% in the experiment with PC-3 prostate. Besides, the growth in the experiment with SK-MEL-5 melanoma is 51.2%; in the experiment on UACC-62 melanoma, 87.6%; in the experiment with LOX IMVI melanoma, 80.1%; with SK-MEL-28 melanoma, 80.8%; in the experiment on SK-MEL-2 melanoma, 99.8%; in the experiment with EKVX NSCLC, 81%. Besides, the growth in the experiment on SN12C renal was 73.5%; in the experiment with UO-31 renal it was 58%; with TK-10 renal, 93.1%; with ACHN renal, 89.4%; with CAKI-1 renal, 91%; in the experiment on CCRF-CEM leukemia, 45.4%.

With `CCN1C(=O)N(CC)C2C1NN=c1s/c(=C3\C(=O)Nc4ccccc43)c(=O)n12` (stereo unspecified), the growth is 26.8% in the experiment on HCT-15 colon; 5.74% (active) in the experiment with HT29 colon; -13.6% (active) in the experiment with SNB-75 CNS; 36.5% in the experiment on SNB-19 CNS; 31.4% in the experiment on U251 CNS; 22.6% in the experiment on PC-3 prostate. Moreover, the growth with SK-MEL-5 melanoma was 19.5%; in the experiment on UACC-62 melanoma, 30.9%; with LOX IMVI melanoma, 42.2%; in the experiment on SK-MEL-28 melanoma, 53%; in the experiment with SK-MEL-2 melanoma, 37.6%; in the experiment on EKVX NSCLC, 65.3%. The growth in the experiment with SN12C renal is 34%; in the experiment with UO-31 renal it was 42.9%; in the experiment on TK-10 renal it was 60.5%; with ACHN renal, 43%; with CAKI-1 renal it was 35.5%; in the experiment with A498 renal, -26.6% (active). The growth in the experiment on MOLT-4 leukemia is 46.1%.

`COc1cc2nc(-c3ccc(C(F)(F)F)cc3)cc(OCCN3CCC(O)CC3)c2cc1OC`: the growth with HCT-15 colon was 53.8%; in the experiment with HT29 colon, 47%; with SNB-75 CNS, 58.1%; in the experiment with SNB-19 CNS, 89%; in the experiment with U251 CNS it was 69.2%; with PC-3 prostate it was 71.8%. The growth was 68% in the experiment with SK-MEL-5 melanoma; 84.5% in the experiment on UACC-62 melanoma; -20.6% (active) with LOX IMVI melanoma; 80.7% with SK-MEL-28 melanoma; 103% in the experiment with SK-MEL-2 melanoma; 61.9% with EKVX NSCLC. Also, the growth in the experiment with SN12C renal was 57.5%; with UO-31 renal, 52.4%; with TK-10 renal, 86.1%; with ACHN renal it was 75.5%; with CAKI-1 renal, 34.6%; with CCRF-CEM leukemia it was 84.8%. In addition, in the experiment with MOLT-4 leukemia, the growth is 77%.

Consider `Cc1[nH]c(C(=O)Nc2ccccc2OCc2cccc(C(=O)NCCN)c2)c(Cl)c1Cl`, for which the growth was 86.3% with HCT-15 colon; 38.2% with HT29 colon; 86.2% with SNB-75 CNS; 58.3% in the experiment with SNB-19 CNS; 4.71% (active) in the experiment on U251 CNS; 79.7% in the experiment with PC-3 prostate. Also, the growth with SK-MEL-5 melanoma is 95.3%; in the experiment with UACC-62 melanoma, 92.6%; in the experiment with LOX IMVI melanoma, -48.1% (active); in the experiment on SK-MEL-28 melanoma it was 84.3%; in the experiment on SK-MEL-2 melanoma it was 107%; in the experiment on EKVX NSCLC it was 89.1%. The growth is 58% in the experiment with SN12C renal; 75% in the experiment with UO-31 renal; 138% with TK-10 renal; 101% in the experiment with ACHN renal; 85.6% in the experiment with CAKI-1 renal; 25.1% in the experiment on CCRF-CEM leukemia. Moreover, the growth with MOLT-4 leukemia is 40.3%.

With `COc1ccccc1/C=C1\Oc2cc(OCCCN3CCCC3)ccc2C1=O`, the growth is 77.7% in the experiment on HCT-15 colon; 16.4% with HT29 colon; 83.5% in the experiment on SNB-75 CNS; 91.2% in the experiment on SNB-19 CNS; 76.5% in the experiment on U251 CNS; 85.8% with PC-3 prostate. The growth was 79.8% with SK-MEL-5 melanoma; 95.6% in the experiment with UACC-62 melanoma; 75.8% in the experiment with LOX IMVI melanoma; 91.9% in the experiment on SK-MEL-28 melanoma; 102% in the experiment with SK-MEL-2 melanoma; 90.6% in the experiment with EKVX NSCLC. The growth in the experiment with SN12C renal was 86.9%; with UO-31 renal, 77.9%; in the experiment with TK-10 renal it was 104%; in the experiment on ACHN renal, 97.4%; in the experiment on CAKI-1 renal, 77.8%; with A498 renal, 77.3%. Further, the growth with MOLT-4 leukemia was 93.3%.

Take `CC[C@H](CC[C@@H](C)[C@H]1CC[C@H]2[C@@H]3CC=C4C[C@@H](OCCc5nn[nH]n5)CC[C@]4(C)[C@H]3CC[C@]12C)C(C)C`: the growth in the experiment with HCT-15 colon is 102%; in the experiment on HT29 colon, 94.8%; in the experiment with SNB-75 CNS, 107%; in the experiment with SNB-19 CNS, 110%; in the experiment on U251 CNS, 105%; with PC-3 prostate, 112%. In addition, the growth is 111% with SK-MEL-5 melanoma; 118% in the experiment with UACC-62 melanoma; 99.9% with LOX IMVI melanoma; 110% with SK-MEL-28 melanoma; 111% in the experiment with SK-MEL-2 melanoma; 102% in the experiment on EKVX NSCLC. The growth was 108% in the experiment with SN12C renal; 99.5% in the experiment on UO-31 renal; 101% in the experiment with TK-10 renal; 105% in the experiment on ACHN renal; 105% in the experiment on CAKI-1 renal; 103% in the experiment on CCRF-CEM leukemia. Moreover, the growth in the experiment with MOLT-4 leukemia was 100%.

As for `C=C(C)[C@H]1CC/C(C)=C/CC[C@]2(C)O[C@H]2CC/C(COC(=O)[C@@H](OC(C)=O)[C@H](NC(=O)c2ccccc2)c2ccccc2)=C\[C@@H]1O`, the growth in the experiment on HCT-15 colon was 105%; with HT29 colon, 102%; with SNB-75 CNS, 72.6%; with SNB-19 CNS, 81.8%; in the experiment on U251 CNS, 99.2%; with PC-3 prostate it was 90.1%. In addition, the growth with SK-MEL-5 melanoma was 78.8%; in the experiment with UACC-62 melanoma, 59.3%; in the experiment with LOX IMVI melanoma, 93.1%; in the experiment on SK-MEL-28 melanoma, 104%; in the experiment on SK-MEL-2 melanoma, 119%; in the experiment with EKVX NSCLC it was 84.7%. In addition, the growth with SN12C renal is 93.8%; in the experiment on UO-31 renal, 79.4%; in the experiment with TK-10 renal, 99.7%; in the experiment with ACHN renal it was 116%; with CAKI-1 renal, 89.6%; in the experiment on A498 renal it was 92.8%. In addition, in the experiment with MOLT-4 leukemia, the growth is 98.2%.

`N#C/C(=C\c1ccc(Br)cc1)n1nnc2cccc(F)c21`: the growth in the experiment on HCT-15 colon is 1.81% (active); in the experiment with HT29 colon it was 11.8%; with SNB-75 CNS, -24.8% (active); with SNB-19 CNS, 25.6%; with U251 CNS it was 15.6%; with PC-3 prostate, 29%. Also, the growth in the experiment on SK-MEL-5 melanoma was 1.82% (active); with UACC-62 melanoma, 22.7%; in the experiment on LOX IMVI melanoma, -56.3% (active); in the experiment on SK-MEL-28 melanoma, 49.5%; in the experiment on SK-MEL-2 melanoma it was 22.3%; in the experiment on EKVX NSCLC, 61.8%. Besides, the growth in the experiment on SN12C renal is 4.62% (active); with UO-31 renal, 2.69% (active); in the experiment with TK-10 renal, 15.6%; in the experiment on ACHN renal it was 20.2%; in the experiment with CAKI-1 renal, 18.2%; in the experiment on CCRF-CEM leukemia, -2.73% (active). Besides, the growth in the experiment with MOLT-4 leukemia is 1.33% (active).
